Measured values: PubChem BioAssay (NCI)
About 83,000 compounds went through this panel and 20% of them were active in at least one assay; those are over-represented in the sample as a whole.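 Single-concentration screen, 48 h exposure, 96-well plates. Endpoint: percent growth. Below 10 = active.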 Activity calls are given as the source filed them.

These molecules were tested on MDA-MB-468 breast (assay: NCI-60 one-dose screen, 48 h (100 = growth as untreated, 0 = no growth, -100 = all killed)). Settings: 10 µM unless noted.

| SMILES | growth |
| --- | --- |
| CCOc1ccccc1Cn1ccnc1CCc1c(Cl)c(O)cc(O)c1C(=O)OC | 106% (inactive) |
| N=C1c2nc3n(c2C(=O)c2nc4n(c21)CCCCC4)CCCCC3 | 99.8% (inactive) |
| CCN1C(=O)N(CC)C2C1NN=c1s/c(=C\c3ccccc3F)c(=O)n12 (stereo not given) | 10.9% (inactive) |
| CS(=O)(=O)c1cccc(Nc2ncc3cc(-c4ccccc4Cl)ccc3n2)c1 | 13.1% (inactive) |
| CSc1nc(N)c2c(n1)N(C)C=NS2(=O)=O | 107% (inactive) |
| O=C(CNc1nc(-c2ccc(Cl)cc2)cs1)Nc1ccc(-c2nc3ccccc3s2)cc1 | -39.5% (active) |
| CCCC(O)Cn1ncc(C(=O)OCC)c1NC(=O)NCc1cccc(F)c1 (stereo not given) | 97.3% (inactive) |
| O=C(N/N=C/c1ccc[nH]1)c1[nH]c2ccc(Br)cc2c1-c1ccccc1 | -0.633% (active) |
| O=C(Nc1ccc(C2=NCCCN2)cc1)Nc1ccc(C2=NCCCN2)cc1 | 42.2% (inactive) |
| Oc1ccc(Br)cc1/C=N/NC(=S)NC12CC3CC(CC(C3)C1)C2 | 46.8% (inactive) |
| CNc1nc(NC2CCCC2)nc(Sc2ccc(OC)cc2)n1 | 42.5% [100 µM] (inactive) |
| CC(C)CCSc1nc(Nc2ccccc2)c(C#N)c(-c2ccccc2)n1 | 43.4% (inactive) |
| CN=S(=O)(OCCCCCOS(=O)(=NC)c1ccc(C)cc1)c1ccc(C)cc1 (stereo not given) | 83.3% (inactive) |
| c1ccc2cc3nc4cc5ccccc5cc4nc3cc2c1 | 117% (inactive) |
| O=C(Nc1ccccc1)NS(=O)(=O)c1c[nH]c(=S)[nH]c1=O | 112% (inactive) |
